# Autofluor 339: intrinsic fluorescence of library compounds, ex339/em460 – biochemical, MLSMR library, data from DPM-DC assay, artefact control, profiling panel; compound autofluorescence, ex339/em460 nm, NADH buffer; hits give high values; 1 = no-compound wells, NADH background; fluorescence fold increase at 10 µM; 5.5% of 65,000 active; AID 709, 2007;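 active means at 10 µM, mean starting fluorescence two-fold or more over control wells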;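 further: signal is the first read of a kinetic run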
# PMK inhibit: S. pneumoniae PMK inhibitors, primary screen, biochemical, mevalonate pathway, pilot trial included | phosphomevalonate kinase (Streptococcus pneumoniae D39) | purified PMK, PK/LDH-coupled NADH absorbance 340 nm | inhibition, % at 10 µM | 0.49% of 65,000 active;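 active means top-ranked compounds by inhibition in the single 10 µM screen, taking a fixed number of the strongest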;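 further: 0% = full reaction with DMSO carrier and 100% = background rate without enzyme reaction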
# A340 absorber: compound light absorbance at 340 nm, profiling panel, artefact control, biochemical, MLSMR library, data from PS, PMK, MK assays | compound absorbance at 340 nm, fold over control | 65,000 tested, under 10 active | fold change at 10 µM;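 active means at 10 µM dose, initial 340 nm absorbance at least 2 fold that of control wells; inactive means change under 2 fold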;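 further: initial absorbance extrapolated from kinetic A340 decline of NADH oxidation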
# NADH coupling: inhibitors of PK/LDH coupling enzymes, profiling panel, artefact control, biochemical, MLSMR library; coupled PK/LDH NADH assays, four targets; 0.02% of 65,000 active; IC50, µM (series often up to 10 µM), without a hit: top-dose inhibition; AID 774, 2007;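 active means single-dose screening hits from any of four coupled enzyme assays that gave an IC50 when retested across doses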;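 further: the DPM-DC format reads NADH fluorescence rather than 340 nm absorbance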
# Spn MK inh: S. pneumoniae MK inhibitors, primary screen, biochemical, PK/LDH-coupled NADH absorbance. inhibition, % at 10 µM. AID 555, 2006. purified MK, PK/LDH-coupled NADH absorbance 340 nm. 0.48% of 65,000 active. mevalonate kinase [Streptococcus pneumoniae D39];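 active means ranked among the strongest by inhibition in the single 10 µM screen, a fixed top-ranked set picked for dose follow-up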
# DPM-DC inhibit: S. pneumoniae DPM-DC inhibitors, primary screen, biochemical, PK/LDH-coupled NADH fluorescence | 0.49% of 65,000 active | purified DPM-DC | AID 556, 2006 | calls only at 10 µM;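 active means the 320 compounds with the highest percent inhibition in the single-dose primary screen, excluding strongly autofluorescent ones, cut at about 32% in these data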;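 further: kinetic rate of NADH fluorescence loss reporting ADP formed by the decarboxylase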
# Active calls of the source: *; i = inactive; . = no result given; + = active, no number. Most compounds without a hit are left out; they make up all but 6.5% or so of the library.
SMILES,Autofluor 339,PMK inhibit,A340 absorber,NADH coupling,Spn MK inh,DPM-DC inhibit
CCCCc1cc(=O)oc2cc(C)cc(OCC(=O)O)c12,3.8*,4,1.1,6%,8,.
CCCCCn1c(=NC(C)=O)c(C#N)cc2c(=O)n3ccccc3nc21,3.6*,11,1.1,7%,3,.
COc1ccccc1NC(=O)c1sc2nc(-c3ccco3)ccc2c1N,3.8*,3,1.1,7%,11,.
O=c1cc(CSc2nnc(COc3ccccc3Cl)o2)nc2sccn12,1,19,1,7%,0,i
Cc1ccc(OCC(=O)Nc2ccc(O)c(-c3nc4ccccc4o3)c2)cc1,2,10,1.1,7%,3,.
Cc1cc2c(c(Sc3ccccc3)n1)C(=O)OC2,1.1,15,1,7%,6,i
Cc1cc2oc(=O)cc(CN3CCCCC3)c2cc1C(C)C,1.1,11,1,2%,0,i
Cc1cc(CCN2CCC(=O)NC2=O)ccc1OC(C)C,1.1,14,0.96,9%,11,i
CCOc1ccc2[nH]c(=O)c(CN(Cc3cccs3)Cc3nnnn3C(C)(C)CC)cc2c1,2.6*,11,1,15%,4,i
C/C(NCc1cccnc1)=C(\C#N)C(=O)NCc1ccccc1,1.1,11,1,7%,10,i
CCOc1ccc2[nH]c(=O)c(CN(Cc3ccc(F)cc3)C(=O)N3CCCC3)cc2c1,2.8*,13,1,11%,6,i
N#Cc1c(-c2ccco2)cc(C2CC2)nc1N,2.3*,12,1,12%,.,.
Cc1ccc(C)c(N(CC(=O)NC2CCCC2)C(=O)CCCC(=O)Nc2ccccn2)c1,1,48*,0.98,6%,0,i
COc1ccc2[nH]c(=O)c(-c3noc(-c4ccccc4)n3)cc2c1,3.6*,0,1,4%,7,.
Cc1cc(NCCCN2CCOCC2)n2nc(C)c(-c3ccccc3)c2n1,1.5,13,1,11%,10,i
Cc1cc(-c2ccco2)c(C#N)c2nc3ccccc3n12,2.2*,0,1.3,5%,9,.
CC1CN(C2CCN(C(=O)c3ccccc3Cl)CC2)CC(C)O1 (stereo not drawn),1.1,4,1,15%,41*,i
O=C(NC1CS(=O)(=O)CC1NCc1ccccc1)c1ccccc1 (stereo not drawn),1.1,4,1,3%,6,i
O=C(Nc1cnn(C23CC4CC(CC(C4)C2)C3)c1)c1cnn2c(C(F)(F)F)cc(-c3ccco3)nc12,1.1,6,1,4%,12,i
CCOc1ccc(OCc2ccc(C(=O)OCc3ccccn3)o2)cc1,0.89,7,1,9%,7,i
Cn1c(=O)cc(SCC(=O)N2CCCC2)c2ccccc21,1.4,7,1,4%,6,i
CCC1(C)Cc2c(sc3[nH]c(=O)[nH]c(=O)c23)CS1 (stereo not drawn),2.3*,4,1,4%,3,.
N#Cc1c(N)sc(=S)c2c1CCN(Cc1ccccc1)C2,4.3*,29*,1.1,15%,0,.
CCNc1nc(NC(C)C)nc(Oc2ccc(OCCOc3ccc(C)cc3)nn2)n1,1.1,0,1.1,0%,0,i
CCOC(=O)c1sc2nc3c(cc2c1N)COC(C)(C)C3,1.5,2,1,5%,8,i
SMILES,Autofluor 339,PMK inhibit,A340 absorber,NADH coupling,Spn MK inh,DPM-DC inhibit
COc1ccccc1Oc1c(C)oc2c(CN3CCN(C)CC3)c(O)ccc2c1=O,3.8*,7,1.1,7%,6,.
CCS(=O)(=O)C(=C1NCCO1)S(=O)(=O)CC,1.1,0,1.1,1%,4,i
CCOCCCn1c(=N)c(C(=O)Nc2cc(C)on2)cc2c(=O)n3ccccc3nc21,2.1*,0,1,1%,1,.
COc1ccc(-c2cn3cc(Cl)ccc3n2)cc1OC,4.8*,5,1.1,3%,0,.
Cc1ccc(C(=O)C2CCN(CC(=O)Nc3ccc(N(C)C)cc3)CC2)cc1,0.97,22,0.99,7%,0,i
Cc1ccc2cccc(SCC(=O)N3CCOCC3)c2n1,2.5*,11,0.99,5%,6,.
COc1ccccc1-c1nnc(SCC(=O)OC(C)C)o1,1.1,5,1,5%,10,i
CCOC(=O)c1cc(-c2ccco2)nc2c1c(C)nn2-c1ccccc1,2.5*,5,1.1,7%,0,i
CCOC(=O)c1cc(=O)n2[nH]c(-c3ccc(C)cc3)cc2n1,3.9*,10,1,13%,15,.
CCCCOC(=O)Nc1cc(OC)c(Cl)cc1OC,0.99,2,1.1,2%,3,i
O=C(CN1C(=O)c2cccc3cccc1c23)N1CCN(c2ccccc2)CC1,1.2,19,1,7%,0,i
CC(=O)C(Sc1ccc2nnc(-c3ccc(F)cc3)n2n1)C(C)=O,1.1,10,1.1,7%,11,i
Cc1ccc(OCCN2CCCCCC2)c(C)c1,1.1,10,1,5%,6,i
Clc1ccc(-c2nnc3sc(-c4ccc(Br)o4)nn23)c(Cl)c1,1.8,10,1.1,7%,10,i
CC1(C)CC(=O)C2=C(C1)N(CCN1CCOCC1)C1=C(C(=O)CC(C)(C)C1)C2c1ccc(Cl)cc1,5*,2,0.99,2%,2,.
CCOC(=O)C(NC=O)(NC(C)(C)C)C(=O)OCC,1.1,0,1,2%,6,i
CCOC(=O)C1CCN(Cc2ccc(OC)cc2OC)CC1,1.1,0,1.1,18%,51*,i
OCC#CCSc1nnc(-c2ccncc2)o1,1.1,12,1,8%,11,i
COc1ccc2[nH]c(=O)c(CN(C(=O)NC3CCCCC3)C3CCCCC3)cc2c1,2.8*,13,1.1,12%,2,i
CCOc1cccc(OCCCNCCCOC)c1,1.1,0,1.1,13%,40*,i
COC(=O)C(C)Sc1nc(-c2ccc(OC)cc2)nc2c1c(=O)n(C)c(=O)n2C (stereo not drawn),3.6*,14,1.1,13%,5,i
Cc1ccc(-n2nc(C)c3c(-c4cccs4)c(C#N)c(N)nc32)cc1,2.4*,0,1.1,7%,11,i
CC(c1nnc(SCC(=O)NC(=O)NCc2ccco2)n1-c1ccc(Cl)cc1)N(C)C (stereo not drawn),1.1,13,1,5%,2,i
CC1(C)CC(C)(O)P(=O)(c2ccccc2)O1 (stereo not drawn),1.1,30*,0.97,14%,11,i

# Bioassay records (PubChem BioAssay)
